# Screen size: about 190,000 compounds; about 930 (0.49%) were called active. The list shows a part of the results. Results with a measured potency or affinity are listed apart. Unmarked numbers belong to inactive results.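 Rule for the calls: active = z-score of insulin promoter reporter brightness in nuclei below -3 at 5 µM, with at least 500 cells counted; inconclusive = wells with under 500 cells, flagged as toxic or sparse; inactive = the rest.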
# Test: insulin promoter down-regulators in MIN6 cells, imaging, high-content screening, mouse beta cells (AID 1628)
# Conditions: MIN6 insulin promoter GFP reporter, at 5 µM, hits give low values
row,Compound,z-score
1,CN(C)c1ncc(S(=O)(=O)c2ccc(Cl)cc2)c(-c2ccccc2)n1,-3.06 (active)
2,Nc1c(C(=O)C2CC2)sc2nc(-c3ccccc3)cc(C(F)(F)F)c12,11.2
3,CCC(=O)NC(Nc1ncc(C)s1)(C(=O)OC)C(F)(F)F (stereo unspecified),0.55
4,COc1ccccc1NC(=O)c1c(NC(=O)c2ccco2)sc2c1CCC2,-3.67 (active)
5,CCCCc1c(C)nn(-c2nnc3c4ccccc4n(CC)c3n2)c1C,-3.04 (active)
6,C(=C/c1nccc2c1[nH]c1ccccc12)/c1ccc2c(c1)OCO2,10.6
7,OC1(c2cccc(C(F)(F)F)c2)CCN(c2ncnc3c2[nH]c2ccc(F)cc23)CC1,-4.94 (active)
8,O=C(C1CCC1)N1CCc2cc(S(=O)(=O)NCCN3CCN(c4ccccc4F)CC3)ccc21,-4.42 (active)
9,O=C1/C(=C/c2ccc(N3CCCC3)cc2)NC(=S)N1C1CC1,12.6
10,O=C(c1cccs1)c1no[n+]([O-])c1C(=O)c1cccs1,3.78
11,CCN(CC)C(=O)C1CCN(Cc2cccc(OCc3ccccc3)c2)CC1,-4.22 (active)
12,Cc1ccnc(N2C(=O)c3cccc4c([N+](=O)[O-])ccc(c34)C2=O)c1,3.14
13,CCCCn1c(=N)n(CCOc2ccc(C)cc2)c2ccccc21,-3.46 (active)
14,Cc1nn(C)c(C)c1NC(=O)CSc1nnc(C)n1-c1ccccc1,0.56
15,COc1cc2cccc(OC)c(=O)c2c(OC)c1OC,0.56
16,Cc1cnc(NC(=O)CN2CCN(c3ccccn3)CC2)s1,3.14
17,CC1(C)c2ccccc2N2CC(=O)NC21/C=C/c1ccco1 (stereo unspecified),3.29
18,COc1ccc(C(=O)c2sc3nc(-c4ccccc4)ccc3c2N)cc1OC,5.8
19,O=S(=O)(c1cccs1)N1CCCc2ccccc21,-3.97 (active)
20,CCCS(=O)(=O)N1CCN(Cc2ccccc2C(F)(F)F)CC1,-0.28
21,CC(C)C[C@@H]1NC(=O)[C@H](C(C)C)NC(=O)c2cc([N+](=O)[O-])cc(I)c2NCC[C@@H](C(N)=O)NC1=O,-5.69 (active)
22,CCOC(=O)c1cc(C#N)c(SCC(=O)c2cc(C#N)c(SC)nc2C)nc1C,-4.9 (active)
23,COc1ccc(-c2nnc(SCC3CCCO3)n2C)cc1 (stereo unspecified),2.62
24,CC(=O)Nc1nc(-c2ccc(Br)s2)cs1,5.02
25,CCCC1CC(=O)OC1(C)C(=O)CSc1n[nH]c(-c2ccccc2)n1 (stereo unspecified),-5.89 (active)
26,CCCCSc1cc(C)nc2ncnn12,0.8
